Reference: paper PMC7862700, “An all-to-all approach to the identification of sequence-specific readers for epigenetic DNA modifications on cytosine”

Columns and labels:
Test in all cases: DAPPL (digital affinity profiling via proximity ligation, sequencing); 10 mM Tris-HCl pH 7.5, 50 mM NaCl, 1 mM DTT, 4% glycerol, room temperature, 30 min; GST-TFs on glutathione beads, 16-mer random dsDNA library, 0.1% formaldehyde crosslink after washing; high values mean tight binding
Conditions in all cases: protein: recombinant; tags: N-terminal GST; dsDNA, one strand shown
[1] = molecular target: T1, FLI1 (Homo sapiens, UniProt Q01543 1-452)
T1 sequence: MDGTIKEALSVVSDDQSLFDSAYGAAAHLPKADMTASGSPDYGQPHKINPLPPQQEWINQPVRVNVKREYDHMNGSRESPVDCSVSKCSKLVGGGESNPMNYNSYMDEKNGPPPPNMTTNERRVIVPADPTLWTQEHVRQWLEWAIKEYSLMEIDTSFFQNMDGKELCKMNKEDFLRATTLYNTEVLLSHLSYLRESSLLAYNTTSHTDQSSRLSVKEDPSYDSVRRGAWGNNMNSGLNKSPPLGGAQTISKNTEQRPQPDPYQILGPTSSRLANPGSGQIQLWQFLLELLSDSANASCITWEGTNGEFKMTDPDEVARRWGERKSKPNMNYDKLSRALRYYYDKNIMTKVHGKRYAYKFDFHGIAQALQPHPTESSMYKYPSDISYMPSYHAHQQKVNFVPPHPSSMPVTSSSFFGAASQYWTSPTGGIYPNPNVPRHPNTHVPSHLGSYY
Outline: (§1)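 Binding signal is defined as a hexamer's read frequency for one factor over its frequency for the tag-only sample. To obtain reads, GST-fused human transcription factors were expressed in yeast, captured on glutathione beads, barcoded with DNA and pooled with that sample. Pools met 200 nmole of a 16-mer random double-stranded DNA library in Tris/NaCl/DTT/glycerol buffer for 30 min at room temperature before washing, 0.1% formaldehyde crosslinking, proximity ligation (BsaI/T4 ligase, 1 h, 37 °C), PCR and Illumina NextSeq500 sequencing.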

[2] = molecular target: T2, ELK1 (Homo sapiens, UniProt P19419 1-428)
T2 sequence: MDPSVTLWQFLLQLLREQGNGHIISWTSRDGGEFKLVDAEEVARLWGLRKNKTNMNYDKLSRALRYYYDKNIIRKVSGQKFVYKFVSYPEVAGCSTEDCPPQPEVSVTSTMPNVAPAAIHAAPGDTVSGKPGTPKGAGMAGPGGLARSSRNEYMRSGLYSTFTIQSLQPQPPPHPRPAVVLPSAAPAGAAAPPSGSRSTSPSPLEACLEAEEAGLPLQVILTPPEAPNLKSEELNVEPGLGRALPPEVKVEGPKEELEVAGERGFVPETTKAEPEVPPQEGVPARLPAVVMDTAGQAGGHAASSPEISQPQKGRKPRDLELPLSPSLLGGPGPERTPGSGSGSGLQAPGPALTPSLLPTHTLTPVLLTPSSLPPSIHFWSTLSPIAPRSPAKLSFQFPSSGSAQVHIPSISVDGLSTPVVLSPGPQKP
Outline: as §1

[3] = molecular target: T3, GABPA (Homo sapiens, UniProt Q06546 1-454)
T3 sequence: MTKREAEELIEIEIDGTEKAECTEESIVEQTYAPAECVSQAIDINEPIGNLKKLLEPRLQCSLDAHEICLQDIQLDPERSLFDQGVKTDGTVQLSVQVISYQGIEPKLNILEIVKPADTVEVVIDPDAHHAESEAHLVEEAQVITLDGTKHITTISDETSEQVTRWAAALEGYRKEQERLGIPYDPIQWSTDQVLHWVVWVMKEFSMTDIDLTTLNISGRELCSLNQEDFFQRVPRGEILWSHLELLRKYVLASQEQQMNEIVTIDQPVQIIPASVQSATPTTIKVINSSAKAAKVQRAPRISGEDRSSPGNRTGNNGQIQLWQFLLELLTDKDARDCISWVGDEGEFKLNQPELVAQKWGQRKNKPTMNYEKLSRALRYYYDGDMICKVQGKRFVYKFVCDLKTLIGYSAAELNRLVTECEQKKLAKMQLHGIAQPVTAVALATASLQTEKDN
Outline: as §1

[4] = molecular target: T4, ERG (Homo sapiens, UniProt P11308 1-479)
T4 sequence: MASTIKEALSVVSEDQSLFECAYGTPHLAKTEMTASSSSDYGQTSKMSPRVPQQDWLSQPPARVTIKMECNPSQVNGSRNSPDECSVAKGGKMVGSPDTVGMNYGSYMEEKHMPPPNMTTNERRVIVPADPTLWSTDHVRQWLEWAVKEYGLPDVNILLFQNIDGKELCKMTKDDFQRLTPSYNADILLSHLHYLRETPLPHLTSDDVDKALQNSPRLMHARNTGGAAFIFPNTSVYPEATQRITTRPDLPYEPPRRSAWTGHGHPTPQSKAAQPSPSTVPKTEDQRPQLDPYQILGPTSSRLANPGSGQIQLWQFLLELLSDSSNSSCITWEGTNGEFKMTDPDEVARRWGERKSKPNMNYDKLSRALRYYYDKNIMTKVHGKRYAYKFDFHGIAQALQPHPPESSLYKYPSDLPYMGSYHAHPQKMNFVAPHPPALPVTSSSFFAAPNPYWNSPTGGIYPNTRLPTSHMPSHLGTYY
Outline: as §1

[5] = molecular target: ELF1 (Homo sapiens, UniProt P32519 1-619)
Outline: as §1

[6] = molecular target: T5, EHF (Homo sapiens, UniProt Q9NZC4 1-300)
T5 sequence: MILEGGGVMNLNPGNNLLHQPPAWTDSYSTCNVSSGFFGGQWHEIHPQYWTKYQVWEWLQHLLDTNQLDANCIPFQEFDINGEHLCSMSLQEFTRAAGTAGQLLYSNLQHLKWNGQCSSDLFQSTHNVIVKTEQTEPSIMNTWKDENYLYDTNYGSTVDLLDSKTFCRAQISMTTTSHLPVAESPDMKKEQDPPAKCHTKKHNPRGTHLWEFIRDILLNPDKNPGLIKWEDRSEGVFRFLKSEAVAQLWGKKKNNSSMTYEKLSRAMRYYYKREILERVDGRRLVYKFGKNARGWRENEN
Outline: as §1

[7] = molecular target: SPI1 (Homo sapiens, UniProt P17947 1-270)
Outline: as §1

[8] = molecular target: SPIB (Homo sapiens, UniProt Q01892 1-262)
Outline: as §1

[9] = molecular target: T6, ELK3 (Homo sapiens, UniProt P41970 1-407)
T6 sequence: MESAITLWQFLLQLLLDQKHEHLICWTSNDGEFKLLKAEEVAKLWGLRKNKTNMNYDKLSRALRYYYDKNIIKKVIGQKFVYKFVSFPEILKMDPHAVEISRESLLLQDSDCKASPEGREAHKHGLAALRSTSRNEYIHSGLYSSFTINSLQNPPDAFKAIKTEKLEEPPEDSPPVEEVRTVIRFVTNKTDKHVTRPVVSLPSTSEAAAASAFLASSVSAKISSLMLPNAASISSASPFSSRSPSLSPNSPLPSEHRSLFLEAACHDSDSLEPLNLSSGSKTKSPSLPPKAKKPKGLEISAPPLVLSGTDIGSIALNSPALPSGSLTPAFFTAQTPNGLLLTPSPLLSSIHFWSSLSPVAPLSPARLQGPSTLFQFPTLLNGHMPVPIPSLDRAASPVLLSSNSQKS
Outline: as §1

[10] = molecular target: T7, FEV (Homo sapiens, UniProt Q99581 1-238)
T7 sequence: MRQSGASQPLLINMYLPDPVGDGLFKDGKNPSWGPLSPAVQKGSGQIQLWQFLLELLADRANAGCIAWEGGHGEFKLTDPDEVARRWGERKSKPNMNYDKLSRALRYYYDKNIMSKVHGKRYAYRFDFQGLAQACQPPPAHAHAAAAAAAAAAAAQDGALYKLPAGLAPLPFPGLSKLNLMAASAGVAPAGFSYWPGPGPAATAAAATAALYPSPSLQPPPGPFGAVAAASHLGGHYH
Outline: as §1

[11] = molecular target: ETV5 (Homo sapiens, UniProt P41161 1-510)
Outline: as §1

[12] = molecular target: T8, SPIC (Homo sapiens, UniProt Q8N5J4 1-248)
T8 sequence: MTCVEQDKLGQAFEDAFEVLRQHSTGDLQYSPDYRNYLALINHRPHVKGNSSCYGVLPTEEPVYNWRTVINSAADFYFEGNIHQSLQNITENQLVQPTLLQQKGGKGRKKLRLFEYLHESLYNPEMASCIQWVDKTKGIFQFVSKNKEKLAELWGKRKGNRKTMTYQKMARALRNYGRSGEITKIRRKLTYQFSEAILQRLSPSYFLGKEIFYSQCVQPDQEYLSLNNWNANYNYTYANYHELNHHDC
Outline: as §1

[13] = molecular target: ELF4 (Homo sapiens, UniProt Q99607 1-663)
Outline: as §1

[14] = molecular target: T9, ELK4 (Homo sapiens, UniProt P28324-2 1-405)
T9 sequence: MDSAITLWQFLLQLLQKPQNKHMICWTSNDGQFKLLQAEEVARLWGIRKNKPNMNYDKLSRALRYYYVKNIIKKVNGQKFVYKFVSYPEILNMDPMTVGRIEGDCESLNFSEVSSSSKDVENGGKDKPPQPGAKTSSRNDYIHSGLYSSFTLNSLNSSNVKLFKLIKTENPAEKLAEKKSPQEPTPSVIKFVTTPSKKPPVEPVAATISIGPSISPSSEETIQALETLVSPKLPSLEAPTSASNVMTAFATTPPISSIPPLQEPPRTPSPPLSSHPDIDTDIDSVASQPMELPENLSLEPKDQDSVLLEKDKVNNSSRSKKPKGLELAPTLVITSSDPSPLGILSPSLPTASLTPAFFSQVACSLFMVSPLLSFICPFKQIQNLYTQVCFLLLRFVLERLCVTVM
Outline: as §1

[15] = molecular target: T10, ETV2 (Homo sapiens, UniProt O00321 1-342)
T10 sequence: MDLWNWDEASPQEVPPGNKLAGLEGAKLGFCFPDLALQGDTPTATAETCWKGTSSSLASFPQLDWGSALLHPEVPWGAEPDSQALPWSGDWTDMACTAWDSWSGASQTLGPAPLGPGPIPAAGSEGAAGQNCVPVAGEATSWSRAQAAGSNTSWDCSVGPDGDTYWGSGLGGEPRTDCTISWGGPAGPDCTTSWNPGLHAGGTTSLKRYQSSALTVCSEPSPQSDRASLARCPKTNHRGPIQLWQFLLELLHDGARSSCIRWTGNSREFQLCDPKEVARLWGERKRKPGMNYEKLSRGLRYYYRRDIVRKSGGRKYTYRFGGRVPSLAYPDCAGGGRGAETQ
Outline: as §1

[16] = molecular target: T11, ELF3 (Homo sapiens, UniProt P78545 1-371)
T11 sequence: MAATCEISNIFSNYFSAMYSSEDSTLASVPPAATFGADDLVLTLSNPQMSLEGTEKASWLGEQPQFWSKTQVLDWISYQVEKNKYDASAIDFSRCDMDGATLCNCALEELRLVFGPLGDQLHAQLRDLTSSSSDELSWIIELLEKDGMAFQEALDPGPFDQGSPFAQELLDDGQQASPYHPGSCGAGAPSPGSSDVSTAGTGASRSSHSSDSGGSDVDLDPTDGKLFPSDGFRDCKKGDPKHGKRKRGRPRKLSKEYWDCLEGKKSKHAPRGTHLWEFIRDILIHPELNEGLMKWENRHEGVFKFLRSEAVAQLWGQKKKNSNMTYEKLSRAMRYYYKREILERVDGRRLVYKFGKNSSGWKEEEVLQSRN
Outline: as §1

[17] = molecular target: ETV1 (Homo sapiens, UniProt P50549 1-477)
Outline: as §1

SPIB, sequence (Q01892 whole entry): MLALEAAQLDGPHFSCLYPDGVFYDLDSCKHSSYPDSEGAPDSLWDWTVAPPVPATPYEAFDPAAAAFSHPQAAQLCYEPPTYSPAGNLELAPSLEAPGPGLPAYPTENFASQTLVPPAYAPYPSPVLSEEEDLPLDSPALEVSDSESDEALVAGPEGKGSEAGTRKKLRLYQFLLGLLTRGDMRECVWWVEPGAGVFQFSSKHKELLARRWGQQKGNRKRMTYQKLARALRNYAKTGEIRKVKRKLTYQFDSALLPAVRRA
ETV1, sequence (P50549 whole entry): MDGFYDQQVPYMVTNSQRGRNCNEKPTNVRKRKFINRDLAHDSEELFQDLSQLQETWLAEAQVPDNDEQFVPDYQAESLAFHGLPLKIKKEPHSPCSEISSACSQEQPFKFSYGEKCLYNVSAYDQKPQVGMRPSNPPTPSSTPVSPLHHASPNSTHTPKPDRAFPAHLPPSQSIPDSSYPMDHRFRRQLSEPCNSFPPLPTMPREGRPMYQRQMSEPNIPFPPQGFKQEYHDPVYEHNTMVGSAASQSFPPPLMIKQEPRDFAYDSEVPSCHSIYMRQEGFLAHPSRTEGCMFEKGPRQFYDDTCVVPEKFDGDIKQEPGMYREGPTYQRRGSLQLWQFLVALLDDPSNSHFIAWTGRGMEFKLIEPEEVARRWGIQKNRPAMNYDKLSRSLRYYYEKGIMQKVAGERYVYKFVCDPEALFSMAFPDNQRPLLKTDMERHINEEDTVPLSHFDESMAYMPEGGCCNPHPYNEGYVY
ELF4, sequence (Q99607 whole entry): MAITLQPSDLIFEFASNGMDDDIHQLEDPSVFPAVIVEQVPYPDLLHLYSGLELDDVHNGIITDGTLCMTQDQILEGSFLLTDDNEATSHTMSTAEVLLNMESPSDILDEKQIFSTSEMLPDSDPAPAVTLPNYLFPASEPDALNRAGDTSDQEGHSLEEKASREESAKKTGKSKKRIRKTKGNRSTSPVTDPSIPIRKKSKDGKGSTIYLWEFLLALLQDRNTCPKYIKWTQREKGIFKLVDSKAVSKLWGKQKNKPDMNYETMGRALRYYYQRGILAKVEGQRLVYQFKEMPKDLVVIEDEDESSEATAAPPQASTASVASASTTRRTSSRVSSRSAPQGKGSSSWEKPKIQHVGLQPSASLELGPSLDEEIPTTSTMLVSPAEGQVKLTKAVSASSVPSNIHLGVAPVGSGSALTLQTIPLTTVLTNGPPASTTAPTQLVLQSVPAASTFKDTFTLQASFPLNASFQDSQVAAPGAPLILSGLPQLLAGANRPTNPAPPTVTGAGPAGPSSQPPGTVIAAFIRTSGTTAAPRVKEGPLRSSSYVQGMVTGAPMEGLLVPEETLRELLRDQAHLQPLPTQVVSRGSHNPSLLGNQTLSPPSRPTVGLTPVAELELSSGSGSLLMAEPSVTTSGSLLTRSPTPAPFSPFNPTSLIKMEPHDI
ETV5, sequence (P41161 whole entry): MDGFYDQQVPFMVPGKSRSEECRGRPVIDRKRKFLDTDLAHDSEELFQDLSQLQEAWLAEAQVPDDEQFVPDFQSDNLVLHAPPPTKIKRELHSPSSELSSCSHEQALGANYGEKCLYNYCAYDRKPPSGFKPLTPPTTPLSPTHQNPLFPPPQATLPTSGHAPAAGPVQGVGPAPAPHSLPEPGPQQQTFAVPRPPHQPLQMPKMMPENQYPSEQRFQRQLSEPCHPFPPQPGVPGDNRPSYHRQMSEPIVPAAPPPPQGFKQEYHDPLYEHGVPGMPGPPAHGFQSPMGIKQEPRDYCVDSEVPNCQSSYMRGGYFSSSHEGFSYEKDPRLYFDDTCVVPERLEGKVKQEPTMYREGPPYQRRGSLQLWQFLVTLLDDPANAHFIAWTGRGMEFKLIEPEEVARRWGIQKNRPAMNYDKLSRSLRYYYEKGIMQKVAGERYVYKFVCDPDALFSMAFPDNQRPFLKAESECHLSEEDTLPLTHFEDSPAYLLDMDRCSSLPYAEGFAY
ELF1, sequence (P32519 whole entry): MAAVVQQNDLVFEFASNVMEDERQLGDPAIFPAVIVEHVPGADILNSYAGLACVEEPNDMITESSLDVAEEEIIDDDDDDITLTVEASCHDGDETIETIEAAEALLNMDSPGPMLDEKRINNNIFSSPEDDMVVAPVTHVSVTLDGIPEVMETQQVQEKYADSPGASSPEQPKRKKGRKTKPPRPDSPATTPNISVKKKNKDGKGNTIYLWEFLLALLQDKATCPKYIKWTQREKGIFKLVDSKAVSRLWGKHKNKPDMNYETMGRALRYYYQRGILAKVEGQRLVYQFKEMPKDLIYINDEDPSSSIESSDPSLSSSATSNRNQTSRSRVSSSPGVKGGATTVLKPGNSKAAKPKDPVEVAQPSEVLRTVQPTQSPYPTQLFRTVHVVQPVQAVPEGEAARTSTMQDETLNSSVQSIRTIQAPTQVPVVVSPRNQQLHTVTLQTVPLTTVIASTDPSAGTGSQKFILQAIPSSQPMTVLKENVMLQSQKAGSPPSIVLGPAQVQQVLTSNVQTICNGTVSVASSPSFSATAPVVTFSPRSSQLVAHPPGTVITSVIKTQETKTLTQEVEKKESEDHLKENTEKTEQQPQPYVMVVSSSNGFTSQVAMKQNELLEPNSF

Sequence	binding signal [1]	binding signal [2]	binding signal [3]	binding signal [4]	binding signal [5]	binding signal [6]	binding signal [7]	binding signal [8]	binding signal [9]	binding signal [10]	binding signal [11]	binding signal [12]	binding signal [13]	binding signal [14]	binding signal [15]	binding signal [16]	binding signal [17]
CGGATG	1.53 fold enrichment (6-mer frequency, TF over GST control)	1.66 fold enrichment (6-mer frequency, TF over GST control)	1.49 fold enrichment (6-mer frequency, TF over GST control)	1.92 fold enrichment (6-mer frequency, TF over GST control)	1.45 fold enrichment (6-mer frequency, TF over GST control)	1.67 fold enrichment (6-mer frequency, TF over GST control)	1.52 fold enrichment (6-mer frequency, TF over GST control)	1.6 fold enrichment (6-mer frequency, TF over GST control)	1.6 fold enrichment (6-mer frequency, TF over GST control)	2.16 fold enrichment (6-mer frequency, TF over GST control)	1.71 fold enrichment (6-mer frequency, TF over GST control)	1.48 fold enrichment (6-mer frequency, TF over GST control)	1.36 fold enrichment (6-mer frequency, TF over GST control)	1.31 fold enrichment (6-mer frequency, TF over GST control)	1.39 fold enrichment (6-mer frequency, TF over GST control)	1.48 fold enrichment (6-mer frequency, TF over GST control)	1.74 fold enrichment (6-mer frequency, TF over GST control)
ACAGGA	1.15 fold enrichment (6-mer frequency, TF over GST control)	1.08 fold enrichment (6-mer frequency, TF over GST control)	1.13 fold enrichment (6-mer frequency, TF over GST control)	1.22 fold enrichment (6-mer frequency, TF over GST control)	1.04 fold enrichment (6-mer frequency, TF over GST control)	1.12 fold enrichment (6-mer frequency, TF over GST control)	1.34 fold enrichment (6-mer frequency, TF over GST control)	1.22 fold enrichment (6-mer frequency, TF over GST control)	1.04 fold enrichment (6-mer frequency, TF over GST control)	1.18 fold enrichment (6-mer frequency, TF over GST control)	1.19 fold enrichment (6-mer frequency, TF over GST control)	1.07 fold enrichment (6-mer frequency, TF over GST control)	1.04 fold enrichment (6-mer frequency, TF over GST control)	1.04 fold enrichment (6-mer frequency, TF over GST control)	1.06 fold enrichment (6-mer frequency, TF over GST control)	1.15 fold enrichment (6-mer frequency, TF over GST control)	1.16 fold enrichment (6-mer frequency, TF over GST control)
